Measurements: PubChem BioAssay AID778 (Sanford-Burnham Center for Chemical Genomics, 2007)
In all, about 96,000 compounds went through this assay and about 20,000 (21%) were called active.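 Rule for the calls: active = CYP2C19 inhibition above a set limit at 5 µM in the primary screen (cut at about 50% in these data); inactive = the rest.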 Only a sample is shown.

target: Cytochrome P450 2C19 (Homo sapiens) (UniProt P33261); experiment: blockers of cytochrome P450 2C19 activity – biochemical, luminescence, ADME assay, primary screen (AID 778); conditions: CYP2C19 Supersomes, luciferin-H EGE luminescence, 30 min; at 5 µM; stronger effect = higher value;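 note: plate controls were negative control wells for no effect and 2.5 mM tranylcypromine positive control for full effect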
Sequence (P33261 whole entry, looked up): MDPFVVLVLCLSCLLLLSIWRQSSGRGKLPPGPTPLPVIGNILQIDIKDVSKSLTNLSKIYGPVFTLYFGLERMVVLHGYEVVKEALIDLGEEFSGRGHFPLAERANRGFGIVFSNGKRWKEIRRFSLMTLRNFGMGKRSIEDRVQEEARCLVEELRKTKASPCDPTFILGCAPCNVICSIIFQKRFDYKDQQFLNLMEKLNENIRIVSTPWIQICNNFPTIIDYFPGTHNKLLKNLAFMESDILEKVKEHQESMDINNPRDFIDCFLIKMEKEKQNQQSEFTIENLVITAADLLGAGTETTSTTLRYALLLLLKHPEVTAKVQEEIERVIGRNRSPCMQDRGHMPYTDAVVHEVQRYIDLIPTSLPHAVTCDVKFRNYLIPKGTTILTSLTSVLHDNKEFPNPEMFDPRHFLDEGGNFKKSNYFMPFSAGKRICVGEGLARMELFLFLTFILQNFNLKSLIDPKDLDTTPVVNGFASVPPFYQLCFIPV

inhibition, inactive:
CN1/C(=c2/s/c(=C3/C(=O)N(c4ccccc4)NC3=Nc3ccccc3)n(C)c2=O)C(C)(C)c2ccccc21 38.5%
COc1ccc2c(c1)CCc1c(C(=O)Nc3c(C)n(C)n(-c4ccccc4)c3=O)noc1-2 25.7%
Oc1c(C(c2ccccn2)N2CCOCC2)ccc2cccnc12 (centres undefined) -8.6%
O=C(CSc1nc2ccccc2[nH]1)c1cccs1 42.5%
COC(=O)c1cc(S(=O)(=O)NC2CCN(Cc3ccccc3)CC2)cn1C 0.8%
COC(=O)/C(=C\Nc1ccccc1)NC(=O)c1ccc(Cl)cc1Cl 49%
CCCN1CCN(CCCNC(=O)CN2C(=O)COc3ccccc32)CC1 -16.5%
S=c1[nH]nc(-c2ccco2)n1/N=C/c1ccc(Br)s1 -11.6%
CC1=NN(C(=O)c2ccccc2Br)C(O)(c2cccnc2)C1 (centres undefined) 16.7%
Cc1cccc(C)c1NC(=O)N1CC=C(n2c(=O)[nH]c3ccccc32)CC1 -0.4%
CN(c1ccc(C(=O)NCCC2=CCCCC2)cc1)S(C)(=O)=O -1.7%
Cc1c(Nc2nc3ccccc3nc2NS(=O)(=O)c2cccs2)c(=O)n(-c2ccccc2)n1C 1%
CCCCCOC(=O)NCCOC(=O)Nc1ccc(C(=O)OCC)cc1 4.4%
C=CCNC(=O)c1ccc(C)c(Br)c1 19.1%
COc1cc(OC)cc(-c2cc3nc(C4CCN(C(=O)OC(C)(C)C)CC4)cc(=O)n3[nH]2)c1 2.8%
C=CCN(C(=O)Nc1ccc2oc(C)nc2c1)c1ccccc1 14.7%
O=C(Nc1ccc(S(=O)(=O)N2CCc3ccccc3C2)cc1)c1ccccc1 0.3%
Cc1[nH]c2ccccc2c1C(=O)COC(=O)C(C)C 25.9%
Cc1cc(OC(=O)c2c(Cl)cccc2Cl)nc(C)n1 -6.5%
CCC(C)Sc1nnc(-c2c[nH]c3ccccc23)n1CCOC (centres undefined) 15.6%
CN1C(=O)c2ccc(NC(=O)c3c(F)c(F)c(F)c(F)c3F)cc2C1=O -11.8%
c1cncc(-c2nnc3n2C2(CCCCC2)Cc2ccccc2-3)c1 3%
COc1ccc(N2C(=O)C3CCCN3C2c2cc(OC)c(OC)cc2OC)cc1 (centres undefined) -12.2%

inhibition, active:
CC(C)c1ccc(N2CC(C(=O)Nc3nccs3)CC2=O)cc1 (centres undefined) 59.1%
O=c1/c(=C/c2ccc(CNS(=O)(=O)c3ccccc3)o2)sc2n1CCN=2 52.4%
OCCN(Cc1ccccc1)Cc1ccc(Cl)cc1 100%
Cc1cc(C)c2nc(SCCC#N)nc(C)c2c1 53.5%
CC1Cc2ccccc2N1CC(=O)Nc1ccc2c(c1)OC(F)(F)O2 (centres undefined) 97.3%
Cc1cc(C)nc(SCc2ccccc2C#N)n1 50.2%
